# Measured values published in publication PMC13494018.
# Unmarked numbers belong to inactive results. The rule behind the calls is not given here.
# B1: design_608_fd41b8f9-4da9-4c78-93ec-aaa316ed4933_228_dldesign_0_cycle1_af2pred (protein)
# chain: GEEVIKEIAEEEIKEAEKTLKEAEKLLKKGGTEEAKEAVEKAKEYIKKGKEKLEEGDYKTAYSLATLGKHNAEIAIKLIKEKN
# B2: design_608_fd41b8f9-4da9-4c78-93ec-aaa316ed4933_922_dldesign_0_cycle1_af2pred (protein)
# chain: GETEKLREEAQKLMDEAVDLLDKAKTEEEVEKAVEIAEEAYKVAAKATPEIAESALKGYKGLKKMAEEIKKVLKK
# B3: design_608_fd41b8f9-4da9-4c78-93ec-aaa316ed4933_669_dldesign_0_cycle1_af2pred (protein)
# chain: KEELKKALEKTRKEVKAAAAGKPQDVIDVIRKGAKEAEKLNKNAGILLEAAANRAEFAGATPAEAAAIALKAIERAEKE
# B4: design_608_fd41b8f9-4da9-4c78-93ec-aaa316ed4933_287_dldesign_0_cycle1_af2pred (protein)
# chain: MEAENMEKAIKKLREGKAALKTTPEEAARVLRAQAKELKELAKKSSPENAAFMETQAKAMEKKAKELEAKAAA
# B5: design_608_fd41b8f9-4da9-4c78-93ec-aaa316ed4933_536_dldesign_0_cycle1_af2pred (protein)
# chain: NNAEASKLAHEGYEYRAEGAQLSKKNPAKAAVLFEEAAKKFAEAAKLAEDPEDKKLLQAYADRALAEAKKAAAEAAKALA
# B6: design_608_fd41b8f9-4da9-4c78-93ec-aaa316ed4933_750_dldesign_0_cycle1_af2pred (protein)
# chain: GEETEKLKKELEKAEKEAKEALKKAKELTKEEAKKLLSEQAAKVAELAAESSKDKEVSKEAKKVLKEVRKEGKEILEEK
# B7: design_608_fd41b8f9-4da9-4c78-93ec-aaa316ed4933_704_dldesign_0_cycle1_af2pred (protein)
# chain: DAAAATARALADQAVAAGKAGEEGDLATAKAARETLAALREELRKLVEEDPSVAPYASAGMAEGYQAIAEGFKKNS
# B8: design_608_fd41b8f9-4da9-4c78-93ec-aaa316ed4933_627_dldesign_0_cycle1_af2pred (protein)
# chain: SEKKKVGEEAYKVASRALSIAYAKGDKEFEEKAEELLEKVEEVKKNGNLEEAKKALEEAKALLKEAEKLAKER
# B9: design_608_fd41b8f9-4da9-4c78-93ec-aaa316ed4933_209_dldesign_0_cycle1_af2pred (protein)
# chain: AEEEEEKKREKLLEEAKKLGKEAAKYVKKAIAKGKTEEATALAAEASKALLALYDLDAAGEPYEKAKAEYDKIKELTEKIKALAE
# B10: design_608_fd41b8f9-4da9-4c78-93ec-aaa316ed4933_615_dldesign_0_cycle1_af2pred (protein)
# chain: DPAEELAKKLLEIADLAAKPETLEKALEEAEKLKEEALKLAEKYADDPALKKKYLKAAKTAESFIEDIKRSKEL
# B11: design_608_fd41b8f9-4da9-4c78-93ec-aaa316ed4933_581_dldesign_0_cycle1_af2pred (protein)
# chain: SEELEKVKKLLEKGIETAKKNPVKGASLLLKAEHMAKQLAEKKKGTEEAKELEELSKKAKEEFDKAAKKISE
# B12: design_608_fd41b8f9-4da9-4c78-93ec-aaa316ed4933_796_dldesign_0_cycle1_af2pred (protein)
# chain: EEAKEKAKKLEEEALKKAKEAGELIGKPKQVVHLTKLAIEDPELIPLAKKAILEAAKELKKKDPEKGKKAEELAKEMEKYVKEANKLK
# B13: design_608_fd41b8f9-4da9-4c78-93ec-aaa316ed4933_998_dldesign_0_cycle1_af2pred (protein)
# chain: SELAKKAIEHLKKAIELAKTDPKYAPQIIAAAKAAIAALEKGDYEKAYKEASKALSIAYAAGNKEAEEELSEALYYIVKASK
# B14: design_608_fd41b8f9-4da9-4c78-93ec-aaa316ed4933_323_dldesign_0_cycle1_af2pred (protein)
# chain: VLEEVLKLGKEAAEALLKPNGKEEAAKLVEEAEKVVKSHPNAPTEASYVLVTMRRAVRKPDHEEGAKRVREAVEEAE
# B15: design_608_fd41b8f9-4da9-4c78-93ec-aaa316ed4933_509_dldesign_0_cycle1_af2pred (protein)
# chain: EEEKSKLTREAADAVRTFGKNATKARPEMSRLEVMDKIDAGLENPELLKETTEEYAEAAKEKGLEEDAEKIKESGKILLKYVKE
# B16: design_608_fd41b8f9-4da9-4c78-93ec-aaa316ed4933_265_dldesign_0_cycle1_af2pred (protein)
# chain: GLKEELRKLATQYMHEAAEYAAEAEHLANRGGDLAEVEEAAKKAKEYAEKSIELMKEAGTEEEYEKAKKVAEKLIARAEAALKKK
# B17: design_608_fd41b8f9-4da9-4c78-93ec-aaa316ed4933_544_dldesign_0_cycle1_af2pred (protein)
# chain: AAAAAAEAAAKVAKVKELAKEAAEDPSKAPEVYKEGKKIADAATPETAAAIAAEMHKGHEERAENSWKRSRE
# B18: design_608_fd41b8f9-4da9-4c78-93ec-aaa316ed4933_913_dldesign_0_cycle1_af2pred (protein)
# chain: ATLAELSAAFAKAYELIAEGEKASPEEGVKLMEKAKEEVEAARKLAEASADKEAALAGVERLAKRVEENKAKAEAKLKAA
# B19: design_608_fd41b8f9-4da9-4c78-93ec-aaa316ed4933_446_dldesign_0_cycle1_af2pred (protein)
# chain: LEATAEAYAEAILHAGEEAAKVAKKLSEELAEEVRKKAEEFAKKALDDPSKAKEYLKKAREYFKKVVEEVKEKL
# Biological target: VTCN1, Q7Z7D3
# Sequence (Q7Z7D3 whole entry): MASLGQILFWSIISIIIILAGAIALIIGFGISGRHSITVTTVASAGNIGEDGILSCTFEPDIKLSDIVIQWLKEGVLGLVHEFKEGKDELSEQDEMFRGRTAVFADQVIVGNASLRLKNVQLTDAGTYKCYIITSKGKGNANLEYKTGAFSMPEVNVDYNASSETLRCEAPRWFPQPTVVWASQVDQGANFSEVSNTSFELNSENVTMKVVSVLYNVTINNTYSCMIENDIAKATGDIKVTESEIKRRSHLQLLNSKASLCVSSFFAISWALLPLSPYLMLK
row,Binder,binding in a display sort
1,B1,not found
2,B2,not found
3,B3,not found
4,B4,not found
5,B5,not found
6,B6,not found
7,B7,not found
8,B8,not found
9,B9,not found
10,B10,not found
11,B11,not found
12,B12,not found
13,B13,not found
14,B14,not found
15,B15,not found
16,B16,not found
17,B17,not found
18,B18,not found
19,B19,not found
